Where “and” joins values, the source holds several entries; their conditions need not be identical. Identical values can stand only once. Records with an inconclusive call do not appear. Some compounds were tested as several samples or in several runs, with calls that do not always agree. Calls of active or inactive are those of the source. Unless noted, calls come from the whole dose curve; as a rule, active = well fitted curve in the direction sought with a large enough effect in the repeat runs; inconclusive = weak or mixed curves; inactive = no such curve, though single readings can be large; an effect the other way counts as inactive or inconclusive.
Key:
[1] = molecular target: Estrogen receptor beta (Homo sapiens) (UniProt Q92731); test: qHTS assay to identify small molecule agonists of the estrogen receptor beta (ER-beta) signaling pathway (AID 1259377; active = well fitted activation curve with a large enough effect in the signal ratio in the repeat runs, not every such curve was filed as active; the % refers to the signal ratio)
Summary of the method: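 In HEK293T cells bearing a UAS-beta-lactamase reporter under ER-beta control, DMSO-delivered compounds were incubated for 16 hr at 37C. Activity was detected as fluorescence 2 hours after LiveBLAzer B/G FRET substrate addition.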

[2] = molecular target: Estrogen receptor beta (Homo sapiens) (UniProt Q92731); test: qHTS assay to identify small molecule antagonists of the estrogen receptor beta (ER-beta) signaling pathway (AID 1259378; active = well fitted inhibition curve with a large enough effect in the signal ratio in the repeat runs, not every such curve was filed as active; the % refers to the signal ratio; note: potency is the fitted concentration of half-maximal effect)
Summary of the method: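 Antagonist mode: compounds added to beta-lactamase reporter HEK293T ER-beta-UAS cells stimulated with E2 (1nM final), 16 hr at 37C. LiveBLAzer B/G FRET substrate, 2 hours room temperature, fluorescence read-out.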

[3] = qHTS assay to identify small molecule agonists of the androgen receptor (AR) signaling pathway in the presence of an antagonist - cell viability counter screen (AID 1259379);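 note: MDA-kb2 human breast cancer cells carrying an MMTV luciferase reporter; series mostly up to about 92 µM; nearly all actives have a fitted effect of over 25% in size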
Summary of the method: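 Nilutamide-containing (3.0uM final) MDA-kb2 cultures, 3,000 cells/well, were treated with compounds across 15 concentrations. After 16 hr at 37C with no CO2, cell viability was determined by CellTiter-Fluor fluorescence in the luciferase assay wells.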

[4] = qHTS assay to identify small molecule agonists of the estrogen receptor beta (ER-beta) signaling pathway - cell viability counter screen (AID 1259380); note: nearly all actives have a fitted effect of over 30% in size; note: potency is the fitted concentration of half-maximal effect
Summary of the method: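 Steps: plate ER-beta-UAS-bla HEK293T cells, rest 6 hr; add compounds in DMSO; incubate 16 hr at 37C, 5% CO2; add FRET substrate 2 hr; add CellTiter-Glo, wait 30 min at room temperature; read luminescence.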

[5] = molecular target: Estrogen receptor (Homo sapiens) (UniProt P03372); test: qHTS assay to identify small molecule agonists of the estrogen receptor alpha (ER-alpha) signaling pathway in the presence of an antagonist (AID 1259383; calls by dose curve; note: top concentration of the series differs between compounds; nearly all actives have a fitted effect of over 15% in size)
Summary of the method: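 Readout was ERE-driven luciferase luminescence in VM7Luc4E2 cells, which express full-length ER-alpha endogenously. Compounds were tested at 15 concentrations for 22hr alongside 10.0nM ICI-182,780 (final concentration).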

[6] = qHTS assay to identify small molecule agonists or antagonists of the thyroid stimulating hormone receptor (TSHR) signaling pathway - wild type cell line counter screen (AID 1259384; calls by dose curve)
Summary of the method: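 Counter screen in untransfected Hek293: compounds (15-point titration, triplicate) plus phosphodiesterase inhibitor Ro20-1724 added after 18 h plating; 30 min RT. Intracellular cAMP via competitive d2/cryptate immunoassay, 1 h incubation.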

[7] = molecular target: Thyrotropin receptor (Homo sapiens) (UniProt P16473); test: qHTS assay to identify small molecule antagonists of the thyroid stimulating hormone receptor (TSHR) signaling pathway (AID 1259385; calls by dose curve; note: nearly all actives have a fitted effect of over 20% in size; note: potency is the fitted concentration of half-maximal effect)
Summary of the method: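 Antagonist mode: compound-treated TSHR-expressing HEK293 cells were stimulated with 1.5 ng/mL TSH (final) in presence of Ro20-1724 for 30 min at RT. HTRF cAMP detection after 1 h; each compound tested at 15 concentrations, triplicate.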

[8] = qHTS assay to identify small molecule agonists of the estrogen receptor alpha (ER-alpha) signaling pathway in the presence of an antagonist - cell viability counter screen (AID 1259386);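 note: cells exposed to compounds for 22 h at 37 °C before the viability read; nearly all actives have a fitted effect of over 30% in size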; note: potency is the fitted concentration of half-maximal effect
Summary of the method: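 In this counter screen, compound effects on VM7Luc4E2 viability were tested in the presence of the antagonist ICI-182,780 at 10.0nM final. Compounds were dosed at 15 concentrations, exposure lasted 22hr, and the CellTiter-Fluor signal was read.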

[9] = molecular target: Progesterone receptor (Homo sapiens) (UniProt P06401); test: qHTS assay to identify small molecule agonists of the progesterone receptor (PR) signaling pathway (AID 1346784; calls by dose curve; note: nearly all actives have a fitted effect of over 30% in size; note: potency is the fitted concentration of half-maximal effect)
Summary of the method: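 Using charcoal-stripped serum (2%) to limit endogenous steroids, PR-UAS-bla HEK 293T cells received compounds for 16 hr at 37C after 6 hr plating; beta-lactamase FRET fluorescence was recorded following 2 hr substrate loading at room temperature.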

[10] = molecular target: Progesterone receptor (Homo sapiens) (UniProt P06401); test: qHTS assay to identify small molecule antagonists of the progesterone receptor (PR) signaling pathway (AID 1346795; active = well fitted inhibition curve with a large enough effect in the signal ratio in the repeat runs, not every such curve was filed as active; the % refers to the signal ratio; note: potency is the fitted concentration of half-maximal effect)
Summary of the method: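 Inhibition of R5020-induced (1 nM final) beta-lactamase reporter signal in PR-UAS-bla HEK293T cells was scored by FRET fluorescence after overnight (16 hr) compound treatment.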

[11] = qHTS assay to identify small molecule agonists of the progesterone receptor (PR) signaling pathway - cell viability counter screen (AID 1346799; calls by dose curve; note: nearly all actives have a fitted effect of over 45% in size)
Summary of the method: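 Cytotoxicity in PR-bla HEK293T cells: 16 h compound, 37C; CellTiter-Glo added post-FRET read; luminescence after 30 min RT.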

[12] = qHTS assay to identify small molecule agonists of the TGF-beta/Smad signaling pathway - cell viability counter screen (AID 1346829); note: top concentration of the series differs between compounds; nearly all actives have a fitted effect of over 45% in size
Summary of the method: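 SBE-bla HEK 293T cells plated overnight, compound exposure 5 hr at 37 C. Viability read in the same wells by CellTiter-Glo luminescence after 30 min at room temperature, following the beta-lactamase read.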

[13] = qHTS assay to identify small molecule agonists of the TGF-beta/Smad signaling pathway (AID 1346859; active = well fitted activation curve with a large enough effect in the signal ratio in the repeat runs, not every such curve was filed as active; the % refers to the signal ratio; note: series mostly up to about 77 µM)
Summary of the method: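 Stable Smad binding element-beta-lactamase HEK 293T cells; 5 hr compound exposure at 37 C under 5% CO2; 2 hr room-temperature substrate step; fluorescence excited at 405 nm, collected at 460 nm and 530 nm.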

[14] = molecular target: Thyrotropin-releasing hormone receptor (Homo sapiens) (UniProt P34981); test: qHTS assay to identify small molecule antagonists of the thyrotropin-releasing hormone receptor (TRHR) signaling pathway (AID 1346877; active = well fitted inhibition curve with a large enough effect in the repeat runs, not every such curve was filed as active; note: series mostly up to about 51 µM)
Summary of the method: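 Kinetic fluorescence (3 min, 1 s resolution) following stimulation with TRH at 1 nM final; HEK293 cells bearing human TRHR; 5 min compound preincubation at RT; concentration-response over 15 points, triplicates.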

[15] = molecular target: Thyrotropin-releasing hormone receptor (Homo sapiens) (UniProt P34981); test: qHTS assay to identify small molecule agonists of the thyrotropin-releasing hormone receptor (TRHR) signaling pathway (AID 1346891; calls by dose curve;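 note: HEK293 cells expressing TRHR with calcium dye readout; series mostly up to about 58 µM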)
Summary of the method: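 In 1536-format, 1500 TRHR-Hek293 cells per well grew 18 h, took up calcium dye for 2 h at 37 °C, received compound, and were read kinetically; 15-point titrations, triplicates.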

[16] = Human pregnane X receptor (PXR) small molecule agonists, qHTS cell viability counter screen (AID 1346977); note: nearly all actives have a fitted effect of over 50% in size
Summary of the method: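 Readout is CellTiter-Fluor fluorescence from PXR-Luc HepG2 cells. Plated cells rested 5hr, then were treated with compounds for 24hr at 37C and 5% CO2, with reagent present during the last hour.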

[17] = qHTS assay to identify small molecule antagonists of the estrogen receptor beta (ER-beta) signaling pathway - cell viability counter screen (AID 1259382);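 note: HEK293T cells carrying ER-beta-UAS-bla reporter stimulated with estradiol; series mostly up to about 92 µM; nearly all actives have a fitted effect of over 55% in size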
Summary of the method: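 Viability is scored by CellTiter-Glo luminescence (30 min, room temperature) in ER-beta-UAS-bla HEK293T wells already read for reporter fluorescence. Compound exposure lasts 16 hr at 37C alongside 1nM 17-beta-estradiol in charcoal-stripped serum medium.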

[18] = qHTS assay to identify small molecule antagonists of the TGF-beta/Smad signaling pathway - cell viability counter screen (AID 1346824); note: nearly all actives have a fitted effect of over 50% in size
Summary of the method: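 Cytotoxicity counter-screen run in the same wells as the beta-lactamase Smad reporter read: CellTiter-Glo luminescence after 30 min at room temperature. HEK 293T SBE-bla cells had 5 hr compound exposure at 37 C with TGF-beta1 (0.25 ng/mL stock).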

[19] = qHTS assay to identify small molecule antagonists of the progesterone receptor (PR) signaling pathway - cell viability counter screen (AID 1346798); note: series mostly up to about 92 µM; nearly all actives have a fitted effect of over 50% in size
Summary of the method: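 ATP content as viability readout: CellTiter-Glo luminescence, 30 min room temperature, in PR-UAS-bla HEK293T cells after 16 hr compound/R5020 treatment at 37C and 5% CO2.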

[20] = molecular target: Androgen receptor (Homo sapiens) (UniProt P10275); test: qHTS assay to identify small molecule agonists of the androgen receptor (AR) signaling pathway in the presence of an antagonist (AID 1259381; calls by dose curve; note: nearly all actives have a fitted effect of over 15% in size)
Summary of the method: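 Reporter-gene luminescence from MDA-kb2 cells exposed 16hr at 37C (0% CO2) to 15-point compound titrations with 3.0uM final nilutamide as AR antagonist.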

Measured: Potency

Chain of Thyrotropin-releasing hormone receptor (Homo sapiens) (P34981 whole entry, looked up): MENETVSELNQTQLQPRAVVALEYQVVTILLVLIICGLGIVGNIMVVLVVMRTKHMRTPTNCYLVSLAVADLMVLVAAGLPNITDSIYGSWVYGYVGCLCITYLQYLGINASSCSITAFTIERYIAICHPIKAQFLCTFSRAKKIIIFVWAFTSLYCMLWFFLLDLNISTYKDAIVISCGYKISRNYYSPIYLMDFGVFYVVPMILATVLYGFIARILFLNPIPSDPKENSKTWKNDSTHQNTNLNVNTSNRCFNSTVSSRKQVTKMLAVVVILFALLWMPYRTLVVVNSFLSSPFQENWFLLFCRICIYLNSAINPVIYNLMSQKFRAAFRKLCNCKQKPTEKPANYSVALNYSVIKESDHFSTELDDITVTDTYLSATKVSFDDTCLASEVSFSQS
Chain of Thyrotropin receptor (Homo sapiens) (P16473 whole entry, looked up): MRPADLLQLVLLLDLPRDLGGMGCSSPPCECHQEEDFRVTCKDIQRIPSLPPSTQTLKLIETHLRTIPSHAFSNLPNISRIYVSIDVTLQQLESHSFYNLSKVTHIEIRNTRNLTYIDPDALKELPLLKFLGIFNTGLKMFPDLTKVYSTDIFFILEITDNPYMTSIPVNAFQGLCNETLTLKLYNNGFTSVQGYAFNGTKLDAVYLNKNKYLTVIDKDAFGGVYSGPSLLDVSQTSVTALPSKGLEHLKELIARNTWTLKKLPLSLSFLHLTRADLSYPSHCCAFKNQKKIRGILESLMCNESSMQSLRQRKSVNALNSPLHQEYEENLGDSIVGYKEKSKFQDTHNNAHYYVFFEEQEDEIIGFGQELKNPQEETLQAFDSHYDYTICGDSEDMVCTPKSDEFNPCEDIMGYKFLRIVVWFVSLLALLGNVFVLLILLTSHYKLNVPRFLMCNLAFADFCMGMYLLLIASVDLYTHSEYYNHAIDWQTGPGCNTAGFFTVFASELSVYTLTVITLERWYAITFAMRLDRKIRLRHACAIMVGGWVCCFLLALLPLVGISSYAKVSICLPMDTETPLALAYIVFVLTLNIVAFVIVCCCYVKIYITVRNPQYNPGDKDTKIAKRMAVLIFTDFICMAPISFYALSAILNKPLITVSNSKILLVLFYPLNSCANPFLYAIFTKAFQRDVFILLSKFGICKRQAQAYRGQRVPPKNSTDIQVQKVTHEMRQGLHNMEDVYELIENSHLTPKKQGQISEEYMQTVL
Chain of Estrogen receptor beta (Homo sapiens) (Q92731 whole entry, looked up): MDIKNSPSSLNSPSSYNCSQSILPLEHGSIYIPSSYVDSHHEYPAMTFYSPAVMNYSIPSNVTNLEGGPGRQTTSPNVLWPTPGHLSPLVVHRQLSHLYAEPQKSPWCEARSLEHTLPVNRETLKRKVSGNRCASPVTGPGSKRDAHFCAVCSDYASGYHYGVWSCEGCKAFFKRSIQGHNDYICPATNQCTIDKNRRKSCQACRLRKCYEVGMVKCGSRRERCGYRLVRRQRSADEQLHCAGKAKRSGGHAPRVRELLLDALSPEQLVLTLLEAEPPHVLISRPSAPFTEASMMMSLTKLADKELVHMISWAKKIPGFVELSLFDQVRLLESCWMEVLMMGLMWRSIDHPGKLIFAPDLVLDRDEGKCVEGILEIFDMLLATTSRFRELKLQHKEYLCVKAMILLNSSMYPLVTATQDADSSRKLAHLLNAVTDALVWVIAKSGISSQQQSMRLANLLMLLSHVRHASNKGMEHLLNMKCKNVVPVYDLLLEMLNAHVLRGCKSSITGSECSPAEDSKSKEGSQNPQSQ
Chain of Estrogen receptor (Homo sapiens) (P03372 whole entry, looked up): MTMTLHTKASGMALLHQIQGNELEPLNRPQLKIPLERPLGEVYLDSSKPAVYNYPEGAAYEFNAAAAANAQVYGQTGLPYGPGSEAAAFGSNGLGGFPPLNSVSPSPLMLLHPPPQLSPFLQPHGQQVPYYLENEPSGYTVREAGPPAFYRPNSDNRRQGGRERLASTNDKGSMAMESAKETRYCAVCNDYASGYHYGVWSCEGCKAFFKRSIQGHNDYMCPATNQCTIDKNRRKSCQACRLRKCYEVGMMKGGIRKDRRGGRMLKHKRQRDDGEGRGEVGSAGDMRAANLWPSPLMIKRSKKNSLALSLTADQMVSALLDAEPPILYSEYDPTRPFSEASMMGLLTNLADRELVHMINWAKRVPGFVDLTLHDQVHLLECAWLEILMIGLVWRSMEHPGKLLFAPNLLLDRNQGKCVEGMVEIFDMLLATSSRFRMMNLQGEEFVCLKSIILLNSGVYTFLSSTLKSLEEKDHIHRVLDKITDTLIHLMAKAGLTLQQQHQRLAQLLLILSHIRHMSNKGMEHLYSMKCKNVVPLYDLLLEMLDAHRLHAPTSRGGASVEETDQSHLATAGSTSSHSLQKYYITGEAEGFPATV
Chain of Progesterone receptor (Homo sapiens) (P06401 whole entry, looked up): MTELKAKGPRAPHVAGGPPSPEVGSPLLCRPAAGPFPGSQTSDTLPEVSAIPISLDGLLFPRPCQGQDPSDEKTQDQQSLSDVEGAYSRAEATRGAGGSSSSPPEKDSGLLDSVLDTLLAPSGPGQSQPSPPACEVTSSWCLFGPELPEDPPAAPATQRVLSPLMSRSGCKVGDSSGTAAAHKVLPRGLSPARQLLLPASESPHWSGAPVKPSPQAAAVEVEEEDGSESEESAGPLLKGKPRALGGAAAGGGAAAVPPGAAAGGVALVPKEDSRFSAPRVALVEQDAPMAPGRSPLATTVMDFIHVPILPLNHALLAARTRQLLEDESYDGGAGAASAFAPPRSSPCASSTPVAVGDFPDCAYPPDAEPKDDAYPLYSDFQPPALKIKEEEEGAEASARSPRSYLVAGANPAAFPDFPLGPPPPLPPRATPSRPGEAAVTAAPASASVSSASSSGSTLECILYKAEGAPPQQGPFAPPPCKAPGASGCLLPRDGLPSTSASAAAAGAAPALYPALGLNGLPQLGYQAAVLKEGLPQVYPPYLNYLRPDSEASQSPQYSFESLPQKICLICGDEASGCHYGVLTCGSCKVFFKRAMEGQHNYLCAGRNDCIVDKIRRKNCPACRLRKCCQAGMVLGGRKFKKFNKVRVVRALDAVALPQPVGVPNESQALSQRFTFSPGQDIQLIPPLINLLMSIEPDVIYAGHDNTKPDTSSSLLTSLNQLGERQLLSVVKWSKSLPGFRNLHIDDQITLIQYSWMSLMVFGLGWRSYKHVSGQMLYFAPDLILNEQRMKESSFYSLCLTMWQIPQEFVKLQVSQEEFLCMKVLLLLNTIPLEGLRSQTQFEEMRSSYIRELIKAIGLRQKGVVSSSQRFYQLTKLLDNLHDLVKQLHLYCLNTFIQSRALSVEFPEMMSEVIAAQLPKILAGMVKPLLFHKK
Chain of Androgen receptor (Homo sapiens) (P10275 whole entry, looked up): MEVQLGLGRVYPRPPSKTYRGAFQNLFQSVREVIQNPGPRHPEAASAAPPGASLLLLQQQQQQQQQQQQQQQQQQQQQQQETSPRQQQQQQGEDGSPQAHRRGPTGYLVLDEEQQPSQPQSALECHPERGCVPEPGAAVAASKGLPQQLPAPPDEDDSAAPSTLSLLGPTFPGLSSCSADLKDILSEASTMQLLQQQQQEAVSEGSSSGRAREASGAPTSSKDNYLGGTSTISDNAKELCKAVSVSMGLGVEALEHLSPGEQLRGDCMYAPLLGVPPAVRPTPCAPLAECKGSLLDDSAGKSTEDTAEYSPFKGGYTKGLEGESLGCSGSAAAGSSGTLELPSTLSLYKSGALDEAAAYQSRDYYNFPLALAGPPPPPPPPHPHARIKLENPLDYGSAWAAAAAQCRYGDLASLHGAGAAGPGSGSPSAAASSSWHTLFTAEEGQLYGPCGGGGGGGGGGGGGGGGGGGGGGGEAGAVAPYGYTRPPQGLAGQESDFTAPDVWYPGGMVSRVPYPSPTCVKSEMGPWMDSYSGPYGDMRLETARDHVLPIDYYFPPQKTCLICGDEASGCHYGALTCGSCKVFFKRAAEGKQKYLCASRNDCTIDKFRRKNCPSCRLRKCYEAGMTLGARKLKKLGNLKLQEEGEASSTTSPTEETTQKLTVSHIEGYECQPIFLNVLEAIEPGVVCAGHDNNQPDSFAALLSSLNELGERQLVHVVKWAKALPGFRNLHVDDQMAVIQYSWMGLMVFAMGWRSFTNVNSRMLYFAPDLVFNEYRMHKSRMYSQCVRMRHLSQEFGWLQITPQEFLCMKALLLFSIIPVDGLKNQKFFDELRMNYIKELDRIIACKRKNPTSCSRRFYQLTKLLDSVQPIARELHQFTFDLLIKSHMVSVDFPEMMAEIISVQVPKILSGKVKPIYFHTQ

COC(=O)C(C)Oc1ccc(Oc2ncc(C(F)(F)F)cc2Cl)cc1 (stereo not drawn)
not listed: [17] | [18] | [19] | [20]
inactive: all other assays above

C1COCCN1
not listed: [5] | [11] | [14] | [15] | [19] | [20]
inactive: all other assays above

CC(=O)[C@@]1(O)CC[C@H]2[C@@H]3C[C@H](C)C4=CC(=O)C=C[C@]4(C)[C@@]3(F)[C@@H](O)C[C@@]21C
active: [9] 61.1 nM and 168 nM
not listed: [3] | [6] | [7] | [11] | [19] | [20]
inactive: all other assays above

CC/C=C\C/C=C\C/C=C\CCCCCCCC(=O)O
24.1 µM (active) and inactive: [4]
not listed: [5] | [9] | [10] | [11] | [17] | [18] | [20]
inactive: all other assays above

CCCCCCCCCCCCO
not listed: [5] | [11] | [20]
inactive: all other assays above

IC(I)I
not listed: [5] | [17] | [20]
inactive: all other assays above

CC(=O)Oc1ccc(C(c2ccc(OC(C)=O)cc2)c2ccccn2)cc1
active: [2] 2.16 µM and 3.76 µM
not listed: [3] | [8] | [13] | [18]
inactive: all other assays above

Cc1ccc(C(C)(C)C)c(O)c1
not listed: [4] | [17] | [18] | [20]
inactive: all other assays above

NCCOCCO
not listed: [6] | [7] | [18] | [19] | [20]
inactive: all other assays above

O=C1CCc2ccccc2O1
not listed: [11] | [18] | [20]
inactive: all other assays above

NCCS(=O)(=O)O
25.3 µM (active) and inactive: [8]
not listed: [3] | [20]
inactive: all other assays above

Clc1ccc(Sc2cc(Cl)c(Cl)cc2Cl)cc1
active: [10] 24.3 µM
not listed: [5] | [18] | [20]
inactive: all other assays above

CN(C)C
inactive: [1] | [2] | [4] | [17] | [5] | [8] | [9] | [10] | [12] | [13] | [16]

CC(=O)O[C@]1(C(C)=O)CC[C@H]2[C@@H]3C=C(Cl)C4=CC(=O)CC[C@]4(C)[C@H]3CC[C@@]21C
active: [7] 29.8 µM
not listed: [5] | [9] | [11] | [13] | [20]
inactive: all other assays above

Cc1ccc2c(c1)C(=O)OC2=O
not listed: [5] | [6] | [7] | [17] | [20]
inactive: all other assays above

CC1=CC(C)(C)Nc2ccccc21
not listed: [6] | [7] | [11] | [17] | [18] | [19] | [20]
inactive: all other assays above

C=CCCCCCCCCCC
not listed: [5] | [6] | [7] | [17] | [18] | [20]
inactive: all other assays above
